This is a sample that favours compounds with a hit; in the whole collection about 3.9% have one here.
ALR inh: inhibitors of human sulfhydryl oxidase ALR; purified ALR, DTT oxidation, H2O2 HRP-luminol luminescence; inhibition, % (test concentration not listed); 290,000 tested, 3.8% active; AID 485317;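 active = mean replicate inhibition above about 79%, with every replicate also reaching it, limit read from the data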
NSD2 HMT inh: NSD2 (human) methyltransferase inhibition. inhibition, % at 12.5 µM. AID 743445. 310,000 tested, 0.54% active. O96028. NSD2 peptide methylation, AlphaScreen, 120 min; in the data active = inhibition above about 50%
CDK5 p35 inh: blocks human CDK5/p35 kinase activity; inhibition, % at 10 µM; Recombinant CDK5/p35, ADP-Glo luminescence, 60 min; 330,000 tested, 0.01% active;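 active = highest replicate inhibition of at least 50% and at least 75% of replicates reaching 50%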
Target sequence (Q00535 whole entry, looked up): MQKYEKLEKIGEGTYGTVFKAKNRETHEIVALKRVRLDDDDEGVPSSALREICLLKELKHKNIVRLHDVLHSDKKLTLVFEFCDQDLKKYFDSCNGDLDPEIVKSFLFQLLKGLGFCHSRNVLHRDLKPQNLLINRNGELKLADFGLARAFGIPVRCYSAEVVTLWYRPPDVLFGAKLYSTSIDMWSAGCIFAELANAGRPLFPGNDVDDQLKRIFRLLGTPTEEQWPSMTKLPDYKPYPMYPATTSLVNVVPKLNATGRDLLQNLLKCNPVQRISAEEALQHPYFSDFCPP
Target sequence (Q15078 whole entry, looked up): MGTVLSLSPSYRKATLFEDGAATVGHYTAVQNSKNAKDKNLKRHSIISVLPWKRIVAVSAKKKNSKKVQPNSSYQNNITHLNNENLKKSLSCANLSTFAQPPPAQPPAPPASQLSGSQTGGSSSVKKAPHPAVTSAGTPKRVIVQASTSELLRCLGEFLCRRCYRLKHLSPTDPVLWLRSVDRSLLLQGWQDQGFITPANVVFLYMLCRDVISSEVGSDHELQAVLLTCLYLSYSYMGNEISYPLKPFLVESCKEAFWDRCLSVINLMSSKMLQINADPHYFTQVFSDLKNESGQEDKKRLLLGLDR
Glyco luc inh: N-linked glycosylation inhibition; D54 ERlucT glycosylation luciferase reporter, 24 h; percent of 100 nM tunicamycin response; reporter increase, % at 12.5 µM; 360,000 tested, 0.23% active;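 active = mean luciferase reporter signal, scaled so untreated is 0 and the glycosylation-blocking control 100, at or above a set limit in every replicate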;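 also: luciferase carries N-glycosylation sites so blocking glycosylation raises the light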
SUMO Mot1 rescue: inhibitors of SUMOylation pathway: yeast Mot1-301 growth rescue. S. cerevisiae Mot1-301 growth rescue, ATP luminescence, 38.5C; percent above DMSO median, 100 means doubled. growth rescue, % at 18.8 µM. 320,000 tested, 1% active;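 active = every valid replicate shows activation above 250% relative to neutral control wells; inactive = the rest, any valid replicate at or below 250%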
CASP6 VEID inh: blocks human caspase-6 cleavage activity; P55212; purified caspase-6, Z-VEID-R110 cleavage fluorescence; inhibition, % at 12.5 µM; 350,000 tested, 0.53% active; AID 686996;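 active = mean inhibition across replicates at least about 35%, with every replicate also reaching that limit, limit read from the data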
Large screens that a line does not name were inactive.

Cc1cc(C)n2nc(C(=O)N/N=C/c3ccc(O)cc3)nc2n1	ALR inh 98.9
COc1cc(NC(=O)CSc2ncnc3sc4c(c23)CCCC4)c(C(=O)O)cc1OC	ALR inh 88
CC(C)C#Cc1cnc2c(c1)C(=O)N([C@@H](C)CO)C[C@@H](C)[C@H](CN(C)C(=O)Nc1cc(F)ccc1F)O2	none (no result: ALR inh, NSD2 HMT inh, CDK5 p35 inh, Glyco luc inh, SUMO Mot1 rescue)
C[C@H]1CN([C@@H](C)CO)C(=O)c2cc(NS(=O)(=O)c3cccs3)ccc2O[C@H]1CN(C)S(=O)(=O)c1ccc(Cl)cc1	none (no result: ALR inh, NSD2 HMT inh, CDK5 p35 inh, Glyco luc inh, SUMO Mot1 rescue)
CC(=O)c1cccc(-c2ccnc3c2CC(C(=O)NCc2ccc(F)c(F)c2)O3)c1 (centres undefined)	Glyco luc inh 34 (no result: ALR inh, CDK5 p35 inh, SUMO Mot1 rescue)
CN1CC(=O)N2Cc3[nH]c4ccccc4c3C[C@H]2C1=O	CASP6 VEID inh 45
C/C(CC1CC(COCC(C)C)OC1=O)=N\Nc1nc(-c2ccccc2)cs1 (centres undefined)	ALR inh 98 (no result: CASP6 VEID inh)
C[C@@H]1CN([C@H](C)CO)C(=O)c2cccc(NS(=O)(=O)c3ccccc3)c2O[C@H]1CN(C)Cc1ccc(Oc2ccccc2)cc1	none (no result: ALR inh, NSD2 HMT inh, CDK5 p35 inh, Glyco luc inh, SUMO Mot1 rescue)
O=C1C(Cl)=C(N2CCCCC2)C(=O)C(Cl)=C1c1cnc(N2CCCCC2)s1	none (no result: ALR inh, NSD2 HMT inh, SUMO Mot1 rescue, CASP6 VEID inh)
Cc1cc(Nc2ccc(N(C)C)cc2)n2ncnc2n1	ALR inh 98
CCN(CCCNC(=O)CN1C(=O)COc2ccccc21)c1ccccc1	ALR inh 99 (no result: CASP6 VEID inh)
Oc1cccc(/C=N/N2CCCCC2)c1O	ALR inh 99
CC(=O)Nc1ccc(OCC(O)CN2CCN(c3ccc(F)cc3)CC2)cc1 (centres undefined)	ALR inh 98
CCC(C)NCCCCOc1ccc(Br)cc1 (centres undefined)	none
CC(=O)c1cccc(-c2ccnc3c2CC(C(=O)NCc2ccco2)O3)c1 (centres undefined)	Glyco luc inh 32 (no result: ALR inh, CDK5 p35 inh, SUMO Mot1 rescue)
CC(=O)c1cccc(NC(=O)CSc2nc(=O)n(CCN3CCOCC3)c3c2CCCC3)c1	none
CC1=CC2=NC(=O)/C(=C\c3cc(C)n(-c4ccccc4F)c3C)C(=N)N2O1	none
O=C(Nc1ccccc1O)c1cccc(S(=O)(=O)Nc2ccccc2O)c1	ALR inh 99
COc1ccc(CNC(=O)C[C@@H]2CC[C@H]3[C@H](COc4ccc(NC(C)=O)cc4C(=O)N3C)O2)cc1	none (no result: ALR inh, NSD2 HMT inh, CDK5 p35 inh, Glyco luc inh, SUMO Mot1 rescue)
CC(=O)C1=C(O)C(=O)N(c2cccnc2)C1c1ccc(Cl)cc1 (centres undefined)	none (no result: ALR inh, CASP6 VEID inh)
CC1(C)CC(NC(=O)N2c3ccccc3Sc3ccccc32)CC(C)(C)N1	ALR inh 99
COc1cccc(CNC(=O)C[C@@H]2CC[C@H](NC(=O)C3CCOCC3)[C@H](CO)O2)c1	none (no result: ALR inh, NSD2 HMT inh, CDK5 p35 inh, Glyco luc inh, SUMO Mot1 rescue)
Cc1ccc(C)c(Sc2ccc(NC(=O)CCl)cc2)c1	ALR inh 86 (no result: CDK5 p35 inh, Glyco luc inh)
O=C1CC(Nc2ccc(N3CCOCC3)cc2)C(=O)N1c1ccccc1 (centres undefined)	ALR inh 99 (no result: NSD2 HMT inh, CASP6 VEID inh)
O=C(CSc1cccc[n+]1[O-])c1cc2ccccc2o1	ALR inh 94 (no result: CASP6 VEID inh)
C[C@@H]1CN([C@@H](C)CO)C(=O)c2cc(NC(=O)NC3CCCCC3)ccc2O[C@@H](C)CCCCO[C@H]1CN(C)C(=O)c1ccccc1	none (no result: ALR inh, NSD2 HMT inh, CDK5 p35 inh, Glyco luc inh, SUMO Mot1 rescue)
O=C(O)c1cc(NN=Nc2ccc(Br)cc2)cc([N+](=O)[O-])c1	SUMO Mot1 rescue 322
Cc1ccc(NC2CCCN(C(=O)c3cn(C)c4ccccc34)C2)cc1C (centres undefined)	ALR inh 92.3
CN(C)/N=C/c1ccc(Sc2ccc([N+](=O)[O-])cc2[N+](=O)[O-])o1	Glyco luc inh 27 (no result: CASP6 VEID inh)
Oc1ccc(Cl)cc1C=NN1CCCCCC1	none (no result: ALR inh, SUMO Mot1 rescue)
CC(C)n1cnc2cc(NCc3ccccc3O)ccc21	ALR inh 99 (no result: NSD2 HMT inh)
O=S(=O)(NCCO)c1ccc2c(c1)Cc1cc(S(=O)(=O)NCCO)ccc1-2	none
Cc1cc(=O)oc2c3c(cc(OCC(=O)N4CCC(C(=O)O)CC4)c12)OC(C)(C)CC3	none (no result: NSD2 HMT inh)
CC(C)NC(=O)N[C@@H]1CC[C@H](CCN)O[C@H]1CO	none (no result: ALR inh, NSD2 HMT inh, CDK5 p35 inh, Glyco luc inh, SUMO Mot1 rescue)
CCC(C)c1ccc(NC(=O)c2cccnc2)cc1 (centres undefined)	none (no result: CASP6 VEID inh)
COc1ccc(-c2[nH]ncc2-c2ccc3c(c2)OCCO3)c(O)c1	ALR inh 92 (no result: CASP6 VEID inh)
COc1ccc(OC)c(Nc2nc(-c3c(C)nc4ncccn34)cs2)c1	Glyco luc inh 41.9
Cc1ccc(S(=O)(=O)Nc2ccc3c(c2)C(=O)N([C@@H](C)CO)C[C@@H](C)[C@H](CN(C)Cc2ccc(C(=O)O)cc2)OCCCC[C@H](C)O3)cc1	none (no result: ALR inh, NSD2 HMT inh, CDK5 p35 inh, Glyco luc inh, SUMO Mot1 rescue)
O=C(N/C(=C/c1ccco1)C(=O)N1CCCCCC1)c1cccs1	ALR inh 97.4 (no result: CASP6 VEID inh)
C[C@H](O)C#Cc1cnc2c(c1)C(=O)N([C@H](C)CO)C[C@@H](C)[C@H](CN(C)C(=O)Nc1ccc(F)cc1)O2	none (no result: ALR inh, NSD2 HMT inh, CDK5 p35 inh, Glyco luc inh, SUMO Mot1 rescue)
CO[C@H]1CC[C@H]2CCN(C)C(=O)CCCN(C)C(=O)c3cccc(C#N)c3OC[C@@H]1O2	none (no result: ALR inh, NSD2 HMT inh, CDK5 p35 inh, Glyco luc inh, SUMO Mot1 rescue)
COC(=O)C(C(=O)Nc1ccccc1C)C1CCCC1 (centres undefined)	none (no result: CASP6 VEID inh)
O=C(O)/C(=C\c1ccco1)NC(=O)c1ccccc1	ALR inh 97.1
COCCN1Cc2cccc(C(=O)Nc3cccc(-c4nc5ccccc5[nH]4)c3)c2C1=O	none (no result: ALR inh)
CCCCOc1ccc(CSc2nnc(C)n2N)cc1[N+](=O)[O-]	none (no result: SUMO Mot1 rescue)
N#Cc1c(-c2ccco2)nc(SCC(=O)Nc2cccc(Cl)c2)[nH]c1=O	ALR inh 99 (no result: CASP6 VEID inh)
O=C(CSc1nc(=O)n(CCCN2CCOCC2)c2c1CCC2)Nc1ccccc1F	none
Cc1c(C#N)c(O)[nH]c(=O)c1N=Nc1ccc(S(N)(=O)=O)cc1	CASP6 VEID inh 44
COC(=O)c1ccccc1NC(=O)CSc1nc(O)cc(=O)n1C1CCCC1	ALR inh 98 (no result: CASP6 VEID inh)
Cc1ccc(C(=O)NCCc2nnc3ccc(SCC(=O)Nc4ccccc4F)nn23)cc1	ALR inh 97.3
CCc1ccc(NC(=O)c2nc(S(=O)(=O)Cc3ccccc3)ncc2Cl)cc1	none
CCCCNC(=O)c1cc(-c2ccc(F)cc2)on1	Glyco luc inh 37 (no result: CASP6 VEID inh)
Oc1ccc(/C=N/N=C/c2ccc(O)c(O)c2)cc1O	ALR inh 99, CASP6 VEID inh 68 (no result: NSD2 HMT inh)
CC1(C)CC(NC(=O)c2ccccc2C(=O)NC2CC(C)(C)NC(C)(C)C2)CC(C)(C)N1	none
COc1ccccc1NC(=S)NNC(=O)c1nn(C)cc1Cl	none (no result: CASP6 VEID inh)
Cc1nn(-c2ccccc2)c(-c2ccccc2[N+](=O)[O-])c1CC#N	none (no result: ALR inh, NSD2 HMT inh, CDK5 p35 inh, SUMO Mot1 rescue)
